Assay results from PubChem BioAssay.
Calls of active or inactive are those of the source. Rule as the data show it: active = inhibition above about 31%; inactive = the rest. Peptide text beside a SMILES is read from it. * marks the point of attachment. Boc = CC(C)(C)OC(=O)*

Assay: MRP1 drug-resistance reversers in H69AR cells – cell-based, doxorubicin co-treatment, pilot screen (AID 601)
Conditions: H69AR cells, CellTiter-Glo, 72 h; compound alone cytotoxicity; at 10 µM

SMILES	viability [%]
O=C(CCC(=O)N1CCc2ccccc2C1)N1CCN(S(=O)(=O)c2ccccc2)CC1	90.6
O=C(CN1C(=O)CCSc2ccccc21)Nc1ccc(F)cc1	98.5
CCC(=O)/C=C1\Sc2ccc(OC)cc2N1CCO	87.8

Assay: yeast transport mutant growth inhibition pilot in 384-well plates, post-Golgi transport modulator project (AID 636)
Conditions: absorbance 615 nm, about 18 h, stronger effect = higher value

SMILES	inhibition
Cc1ccc(NC2c3ncccc3C(=O)N2C2CCCCC2)cc1C (stereo not drawn)	-3.78% (inactive)
O=C(O)c1c[nH]c2ccc(S(=O)(=O)N3CCN(c4ccc(F)cc4)CC3)cc2c1=O	0.53% (inactive)
O=C(O)Cn1cc2c(n1)CCCC2	-2% (inactive)
O=C1CC(c2ccc(Cl)cc2)n2nc(N3C(=O)c4ccccc4C3=O)nc2N1 (stereo not drawn)	-3.16% (inactive)
CCc1nnc(NC(=O)CSc2nnc(-c3ccc(OC)cc3)n2C)s1	-2.8% (inactive)
COc1cccc(NC(=O)Nc2cccs2)c1	-6.53% (inactive)
Cn1c(=O)c2c(nc(NCCCO)n2CCc2ccccc2)n(C)c1=O	5.45% (inactive)
CC(=O)c1coc2ccc(OCC(=O)O)cc12	-4% (inactive)
CCCN(Cc1cc2ccc(C)cc2[nH]c1=O)C(=O)c1cccnc1	0% (inactive)
CCOP(=O)(c1ccc(N(C)C)cc1)C(O)c1ccccc1OC (stereo not drawn)	-1.07% (inactive)
CCOCCCn1c(=S)[nH]c2cc3c(cc2c1=O)OCO3	-3.38% (inactive)
COc1ccc(CCNC(=O)C2CCN(Cc3nc(-c4cccc(Cl)c4)oc3C)CC2)cc1OC	-5.13% (inactive)
c1csc(-c2nc3nc4ccccc4nc3n2Cc2ccc3c(c2)OCO3)c1	10.5% (inactive)
CC(C)CC(NC(=O)OC(C)(C)C)C(=O)NC(C(=O)NC(C)C(N)=O)C(C)C (stereo not drawn) (Boc-Leu-Val-Ala-NH2; configuration not given here)	-4.27% (inactive)
COc1ccc(-c2ccc(Nc3ccc(S(=O)(=O)N4CCCC4)cc3)nn2)cc1OC	-6.8% (inactive)
CC1(C(=O)CSc2nc3ccccc3s2)CCC(=O)O1 (stereo not drawn)	-7.4% (inactive)
Cc1cc(NC(=O)CN2CCC(O)(c3cccc(F)c3)CC2)no1	-0.27% (inactive)
COC(=O)c1[nH]c2ccccc2c1NC(=O)CN1CCC(C(N)=O)(N2CCCCC2)CC1	1.58% (inactive)
Cc1cc(C)n(CCCNC(=O)c2ccc3c(c2)NC(=O)CS3)n1	-5.6% (inactive)
CCOC(=O)/C=C1\SCC(=O)N1Cc1ccc(Br)cc1	-7.67% (inactive)

SMILES	inhibition
CCOc1ccc2cc(C#N)c(SCC(=O)N3CCOCC3)nc2c1	-6.8% (inactive)
CCN(CC)CCN1C(=O)C(O)=C(C(=O)c2ccco2)C1c1ccccn1 (stereo not drawn)	-3.82% (inactive)
O=C1CCC(=O)N1OCCCCOc1ccccc1	-3.55% (inactive)
O=C(O)CCc1ccc(-c2ccc(F)cc2)n1CC(=O)O	-7.12% (inactive)
CCN(CC)CCCN(Cc1cc2cc(OC)ccc2[nH]c1=O)C(=O)Nc1ccccc1	-5.73% (inactive)
Cc1cccc(Cc2nnc(NC(=O)c3cccc(S(=O)(=O)N4CCOCC4)c3)s2)c1	-1.82% (inactive)
CC(C)(CO)NC(=O)CCCOc1ccc(Cl)cc1Cl	-0.26% (inactive)
O=C(c1ccc(-c2ccccc2)cc1)N1CCN(c2ncccn2)CC1	-9.32% (inactive)
Fc1ccc(-c2csc3nnc(SCc4cccnc4)n23)cc1	-4.62% (inactive)
CN(C)CCCN1C(=O)C(=O)/C(=C(/O)c2ccncc2)C1c1cccc(Br)c1 (stereo not drawn)	-2.93% (inactive)
CCN(CC)c1ccc(-c2c(C#N)c(N)nc(OC)c2C#N)cc1	-1.17% (inactive)
Cc1cc(NC(=O)CSc2nc3ccccc3n2CC(=O)N2CCCCC2)no1	-5.54% (inactive)
CCOC(=O)C1CCN(C(c2cc3cc(C)cc(C)c3[nH]c2=O)c2nnnn2C2CCCCC2)CC1 (stereo not drawn)	-2.6% (inactive)
O=c1[nH]cnc2c1nc(SCc1ccccc1)n2C1OC(CO)C(O)C1O (stereo not drawn)	-5.54% (inactive)
COc1ccc(-c2noc(CCCC(=O)O)n2)cc1	-6.4% (inactive)
Cc1nc(SCC(=O)N2CCC(C(N)=O)CC2)n[nH]1	-6.32% (inactive)
COC(=O)c1ccc(NC(=O)Cn2nnc3ccccc32)cc1	0.13% (inactive)
O=C(CCC(=O)N1CCc2ccccc2C1)N1CCN(S(=O)(=O)c2ccccc2)CC1	4.81% (inactive)
O=C(CN1C(=O)CCSc2ccccc21)Nc1ccc(F)cc1	3.29% (inactive)
CCC(=O)/C=C1\Sc2ccc(OC)cc2N1CCO	-4.21% (inactive)
